From PubChem
Sm TGR inh = inhibitors of Schistosoma mansoni thioredoxin glutathione reductase | Q962Y6 | purified TGR, DTNB reduction, TNB absorbance 405 nm | Potency, µM (doses to about 114 µM), without a hit: at the highest dose activity change, negative = inhibition, hits mostly inhibitors | actives 3% (n = 360,000); also: nearly all actives have a fitted effect of over 60% in size
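First, TGR (20 nM dispensed) and NADPH were mixed with compound. Second, a 15 min room-temperature incubation followed. Third, further NADPH and then DTNB were added to start the reaction. Finally, TNB absorbance was monitored kinetically.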
Giardia FBPA inh = blocks Giardia fructose-bisphosphate aldolase activity. purified Giardia FBPA. actives 0.71% (n = 290,000). AID 2451. Potency, µM (series often up to 59.6 µM), inactives show top-dose activity, negative = inhibition, usual class: inhibitors. A8B2U2; also: nearly all actives have a fitted effect of over 55% in size
Target sequence (A8B2U2 whole entry, looked up): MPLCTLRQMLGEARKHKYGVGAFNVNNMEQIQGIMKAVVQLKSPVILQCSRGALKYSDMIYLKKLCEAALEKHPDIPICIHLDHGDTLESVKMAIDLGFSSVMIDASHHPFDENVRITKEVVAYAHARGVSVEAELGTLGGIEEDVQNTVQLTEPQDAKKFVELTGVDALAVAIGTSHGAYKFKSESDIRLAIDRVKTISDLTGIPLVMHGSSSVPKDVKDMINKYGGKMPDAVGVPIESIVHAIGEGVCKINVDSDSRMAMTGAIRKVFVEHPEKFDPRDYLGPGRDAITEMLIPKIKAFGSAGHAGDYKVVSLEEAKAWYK
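40 nM FBPA preincubated 10 min at RT with compound (up to 57.5 uM final), then substrate plus GAPDH/TPI/NAD/arsenate coupling and diaphorase/resazurin added. Fluorescence read after 20 min at RT, 525/598 nm.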
AmpC detergent = blocks E. coli AmpC beta-lactamase in detergent assay | P00811 | actives 0.041% (n = 370,000) | Potency, µM (series often up to 114 µM), inactives show top-dose activity change, negative = inhibition, hits mostly inhibitors | AmpC hydrolysis of nitrocefin, absorbance 480 nm, 0.01% Triton;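 also: 0% = no-compound wells and -100% = no-enzyme wells; nearly all actives have a fitted effect of over 25% in size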
Target sequence (P00811 whole entry, looked up): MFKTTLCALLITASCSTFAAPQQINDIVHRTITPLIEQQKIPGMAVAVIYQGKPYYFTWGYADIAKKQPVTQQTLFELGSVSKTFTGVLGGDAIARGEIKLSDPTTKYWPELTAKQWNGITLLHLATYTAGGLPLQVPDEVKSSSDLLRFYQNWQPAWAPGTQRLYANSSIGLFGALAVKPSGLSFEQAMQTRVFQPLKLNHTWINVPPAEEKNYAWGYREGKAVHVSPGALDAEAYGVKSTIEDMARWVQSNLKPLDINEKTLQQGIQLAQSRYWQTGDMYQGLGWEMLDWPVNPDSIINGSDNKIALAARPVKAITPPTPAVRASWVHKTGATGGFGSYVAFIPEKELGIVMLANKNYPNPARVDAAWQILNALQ
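20 mM phosphate pH 7.0 + 0.01% (detergent screen) or 0.0001% Triton X-100; 5.3 nM AmpC reagent; cpd preinc 15 min RT; nitrocefin (800 uM stock) to start; A480 q20 s × 4 min; Activity was normalised to no-enzyme and no-compound control wells.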
RE007 growth inh = less growth of the S. pombe RE007 Vpr strain; S. pombe RE007 Vpr strain, BacTiter-Glo ATP luminescence, 24 h; AID 651644; Potency, µM (doses to about 92.2 µM), without a hit: at the top dose activity change, negative = less growth, actives largely listed as inhibitors; actives 0.21% (n = 360,000); active = well fitted falling curve with a large enough effect; inconclusive = small, poorly fitted or top-dose-only effect; inactive = no such curve, though single readings can be large or run the other way; also: nearly all actives have a fitted effect of over 50% in size
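Fission yeast RE007 carrying one integrated HIV-1 vpr copy, seeded at OD 0.01 in PMG+AL medium with 23 nL pinned compound. Grown 24 h at 30 degrees; viability read by BacTiter-Glo luminescence after 5 min.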
AmpC inh no detg = inhibitors of E. coli AmpC beta-lactamase without detergent | P00811 | actives 0.52% (n = 330,000) | AmpC nitrocefin hydrolysis, absorbance 480 nm, 0.0001% Triton | Potency, µM (doses to about 57.1 µM), for the others: top-dose activity change, negative = inhibition, most hits filed as inhibitors;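 also: plate controls were no compound for no effect and no enzyme for full effect; nearly all actives have a fitted effect of over 20% in size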
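AmpC (5.3 nM in the dispensed reagent) in 20 mM phosphate pH 7.0 with 0.01% (detergent screen) or 0.0001% Triton X-100 was preincubated with compounds for 15 min at room temperature. Nitrocefin was then added from an 800 uM solution, and hydrolysis was followed at 480 nm.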
Starred values were filed as active, the others as inactive; ? = inconclusive; nt = no result given; [ ] = remark or other dose. Compounds with a hit are over-represented: about 3.4% of the library has one in this group of screens. Unless noted, calls follow the shape of the dose curve; as a rule, active = well fitted curve in the direction sought with a large enough effect; inconclusive = small, poorly fitted or top-dose-only effect, or another doubt; inactive = no such curve, though single readings can be large; an effect the other way counts as inactive or inconclusive. Unless noted, % is scaled to controls: 0 for no effect and ±100 for the full control effect; potency is read from the fitted curve at half-maximal effect.

SMILES	Sm TGR inh	Giardia FBPA inh	AmpC detergent	RE007 growth inh	AmpC inh no detg
CN(C)S(=O)(=O)c1cccc(NC(=O)COC(=O)/C=C/c2ccco2)c1	?	0%	-9%	21%	-16%
CC1(C)Cc2c(c(N3CCOCC3)nc3sc4c(NCc5ccccc5)nnnc4c23)CS1	-16%	-10%	?	8%	-16%
COc1cccc(-c2nc(CS(=O)(=O)CC(=O)NC3CCCC3)c(C)o2)c1	45µM*	6%	0%	4%	53%
COCCCNCCOc1cc(C(C)C)ccc1C	-1%	3%	1%	47%	?
CC(OC(=O)c1ccc(F)c(S(=O)(=O)N2CCOCC2)c1)C(=O)NCC1CCCCC1 (centres undefined)	-1%	nt	-18%	0%	22%
O=C(Cc1sc(Nc2ccccc2)nc1-c1ccccc1)NCc1ccccn1	25µM*	-11%	-8%	2%	-46%[11.4 µM]
Cc1cc(C(=O)Nc2sc(C)c(-c3ccc(F)cc3)c2C(N)=O)no1	3%	-4%	?	4%	-6%
Cc1cc(Cl)ccc1NC(=O)CSc1nnc(-c2ccncc2)n1Cc1ccco1	45µM*	5%	-2%	-9%	79%
C/C(=N\Nc1nc2ccccc2s1)c1cccs1	3%	-5%	10%	35µM*	-2%
O=C(Nc1ccc(COc2ccccc2)cc1)c1cccc([N+](=O)[O-])c1	-5%	1%	?	3%	-26%
COc1ccccc1N(C)S(=O)(=O)c1ccc(C(=O)N(C)Cc2ccc(OC(F)F)cc2)cc1	-8%	nt	-15%	-23%	29%
Cc1nc(N2CCN(C)CC2)c2sc(=S)n(-c3ccccc3)c2n1	0%	9%	-9%	5%	-11%
Cc1ccc2cc(C#N)c(N3CCCN(C(=O)C4CCCO4)CC3)nc2c1C (centres undefined)	-4%[11.4 µM]	-18%	-16%	-8%	121%
N#Cc1ccc(C(=O)CSc2nnc(-c3ccc(C(F)(F)F)cn3)s2)cc1	1%	3%	1%	7%	-42%
N#Cc1ccc(C(=O)OCCCc2cc3ccccc3c(=O)o2)cc1	50µM*	nt	3%	2%	-12%
CCc1ccc2nc(NC(=O)CN3C(=O)NC4(CCCC4)C3=O)sc2c1	nt	nt	nt	-14%	-30%
COC(=O)c1ccc(NC(=S)Nc2ccc3ccccc3c2)cc1	-32%	-3%	-1%	-18%	0.25µM*
COc1ccc(C(=O)CN2CCN(S(=O)(=O)c3ccc(F)cc3)CC2)cc1	-29%	nt	-1%	nt	nt
CO/N=C\CC(=O)Nc1ccc(Cl)c(Cl)c1	-2%	0%	-8%	-19%	-28%
Oc1c(Br)cc(Br)cc1CNc1cnc2ccccc2c1	13µM*	15%	3%	-24%	-40%
CCOc1ccccc1N(C)C(=O)CCS(=O)(=O)c1ccc2c(c1)NC(=O)C(C)S2 (centres undefined)	35µM*	nt	-5%	8%	4%
COc1cc2cc(C(c3nnnn3C3CCCC3)N3CCCCC3)c(=O)[nH]c2cc1OC (centres undefined)	-32%	3%	8%	-4%	-15%
CCn1c(SCC(=O)Nc2ccc3c(c2)OCO3)nnc1C1CC1	0%	-4%	0%	-12%	-18%
CCNC(=O)C1(C)CCCN(C(=O)c2cc(OC)ccc2Br)C1 (centres undefined)	nt	nt	nt	8%	nt
C[C@@]1(C(=O)O)NCCc2cc(O)c(O)cc21	nt	13µM*	nt	nt	nt
SMILES	Sm TGR inh	Giardia FBPA inh	AmpC detergent	RE007 growth inh	AmpC inh no detg
CCOc1ccc(/C=C2/SC(=O)NC2=S)cc1	45µM*	15%	1%	4%	-24%
O=C(Nc1ncc([N+](=O)[O-])s1)c1cccs1	-21%	0%	-12%	28µM*	-15%
COc1ccc(/C(O)=C2\C(=O)C(=O)N(c3cc(C)on3)C2c2ccccc2OC)cc1 (centres undefined)	-5%	23%	4%	17%	-16%
CC(=O)/C(=N/Nc1cccc(Cl)c1)N1CCOCC1	-35%	-4%	-12%	80%	0%
CCOc1ccc(C2CC(c3cccc(OC)c3)n3nc(N)nc3N2)cc1 (centres undefined)	3%	0%	?	4%	4.5µM*
C[C@@H]1C=C(C(=O)N2CCOCC2)O[C@H](OCc2ccc(CO)cc2)C1	-7%	4%	-7%	-10%	2%
CC/C=C\C/C=C\C/C=C\CCCCCCCC(=O)O	35µM*	8%	?	-8%[18.4 µM]	61%
Cc1ccc(C(=O)Nc2nnc(-c3ccco3)o2)cc1	-4%	18%	-1%	19%	0%
COc1cc(C)ccc1OCCSc1nc(-c2cccc(C)c2)nc2cc(=O)[nH]n12	7%	nt	-2%	nt	nt
COC(=O)c1cccc(Nc2c(-c3ccc(O)cc3)nc3nc[nH]n23)c1	?	nt	8%	nt	nt
COC(=O)c1cc(C)nc2c1c(=O)nc(SCc1cc(C)ccc1C)n2C1CC1	5%	nt	22%	nt	nt
O=c1c2c3nc4ccccc4nc3n(Cc3ccccc3)c2ncn1Cc1ccco1	8.9µM*	?	-3%	30%	-1%
C=CCOC(=O)C1=C[C@@H](c2ccc3c(c2)OCO3)C[C@@H](OCc2ccc(CO)cc2)O1	40µM*	-15%	9%	-8%	-19%
CCOC(=O)c1ccc(CN2C(=O)c3ccccc3S2(=O)=O)cc1	5%	2%	-8%	21%	-12%
Cc1ccc(NC(=O)N/C=C/c2ccc(Cl)cc2)cc1	31%	nt	13%	2%	-40%
CCCOc1ccc(N2C(=O)CC(N3CCC(O)(c4cccc(C(F)(F)F)c4)CC3)C2=O)cc1 (centres undefined)	-24%	-25%	-16%	32µM*	102%
CCOc1ccccc1N1C(=O)CC(Nc2ccc(N3CCOCC3)cc2)C1=O (centres undefined)	18µM*	-1%	-12%	10%	38%
CCOC(=O)CSC1=NN2CCS(=O)(=O)N=C2S1	10µM*	4%	-2%	4%	-14%
CCOC(=O)c1cc(CNC(=O)c2c(C)oc3c2CCCC3)c(C)o1	22µM*	-2%	-1%	19%	50%
Cc1[nH][nH]c(=O)c1C(c1ccc(-c2cccc(C(=O)O)c2)o1)c1c(C)[nH][nH]c1=O	?	20µM*	7%	2%	-14%
CC(C)C(C(=O)O)N1C(=O)/C(=C/c2cccn2C)SC1=S (centres undefined)	-26%	-2%	-6%	-8%	-16%
CCCSc1nnc(N2C(=O)CC(c3ccsc3)C3=C2CCCC3=O)s1 (centres undefined)	2%	6%	?	0%	4.5µM*
Cc1cccc(C(=O)NNC(=O)c2c(O)c3ccccc3n(C)c2=O)c1	-8%	4%	-4%	40µM*	9%
Cc1ccc2cc(C(c3nnnn3C3CCCC3)N3CCN(c4ccccc4)CC3)c(=O)[nH]c2c1 (centres undefined)	13µM*	-13%	-5%	-13%[3.69 µM]	-9%
